Bioassay records: PubChem, Broad Institute
Only a sample is shown.
aSyn UTR act – Activators via SNCA 5'UTR binding, MLPCN; alpha-synuclein 5'UTR reporter, activators screen; activity score, % (tested at 7.5 µM), hits read low; 300,000 tested, 7.1% active; in the data active = activity score below about -60%
The depositor's hits bear a star.

SMILES	aSyn UTR act
Cn1c(C(=O)NC2CCCCC2)cc2c(=O)n3ccccc3nc21	-134*
c1ccc(OCc2nc(-c3ccccc3)no2)cc1	-202*
O=C(Nc1ccccc1F)C(=O)Nc1cccc2ccccc12	-119*
Cc1ccc2nc(NC(=S)NC(=O)c3ccc(OC(C)C)cc3)sc2c1	-107*
O=C(CC(=O)c1ccccc1O)c1ccc(F)cc1	-75*
Cc1ccccc1-c1nc(-c2cccnc2)no1	-227*
Cc1ccc(-n2nnnc2SCC(=O)Nc2sc(C)c(C)c2C#N)cc1C	-71*
CCn1c(-c2ccc(-c3ccccc3)cc2)c[nH]c1=S	-65*
Cc1cc(O)c(NC(=O)c2cccc([N+](=O)[O-])c2)cc1C	-79*
O=C(OCc1nnc(-c2ccc(Cl)cc2)o1)C12CC3CC(CC(O)(C3)C1)C2	-205*
O=C(Nc1ccc(NC(=O)C2CCCCC2)nc1)c1ccccn1	-108*
O=C(NC12CC3CC(CC(C3)C1)C2)c1ccc(-c2cccc(Cl)c2)o1	-133*
O=C(NCc1cccs1)c1cc(-c2ccccc2)on1	-112*
COc1cc(/C=N/NC(=O)c2cccc([N+](=O)[O-])c2)ccc1OCc1ccccc1	-135*
O=C(NCc1ccccc1)c1noc2c1CCCCC2	-133*
COCCn1c(C)cc(C(=O)COC(=O)c2cncc(Br)c2)c1C	-121*
O=C(Nc1ccc2sccc2c1)c1ccc(Cl)s1	-198*
CC1CCc2c(sc3nc(CSc4n[nH]c(N)n4)[nH]c(=O)c23)C1 (stereo unspecified)	-92*
FC(F)(F)c1cc(-c2ccco2)nc(N2CCN(c3ccccc3)CC2)n1	-65*
COc1ccc(-c2coc3cc4oc(=O)c5ccccc5c4cc23)cc1F	81
O=c1c2[nH]c3ccc(F)cc3c2ncn1CCC1=CCCCC1	-121*
Cc1ccsc1/C=N/Nc1nc2ccccc2[nH]1	-213*
C=CCn1c(O)c(N=NC(=S)Nc2cccc(C)c2)c2ccccc21	94
Cc1c(/C(O)=C2/C(=O)C(=O)N(CCN3CCOCC3)C2c2cccs2)cnn1-c1ccccc1 (stereo unspecified)	-155*
COc1cc(SC)ccc1C(=O)NCC1CCCCC1	-67*
SMILES	aSyn UTR act
Cn1c(=O)c(C(=O)NC2CCCCCCC2)c(O)c2ccccc21	-166*
COc1cc(C2C3=C(Nc4ncnn42)c2ccccc2CC3)cc(OC)c1OC (stereo unspecified)	83
CN1CCN(c2ccc(-c3cccc(NC(=O)COc4ccccc4)c3)nn2)CC1	-70*
COc1ccc(C2C(=O)c3ccccc3C2=O)cc1	-83*
CC(=O)n1cc(N(C(=O)CCl)c2ccccc2)c2ccccc21	106
c1csc(-c2nc3c4ccccc4c4ccccc4c3[nH]2)c1	-73*
Cn1c(CCNC(=O)c2ccco2)nc2cc(NC(=O)c3ccccc3)ccc21	-91*
CCC(C)NC(=O)c1cc(CC(C)C)on1 (stereo unspecified)	-68*
COc1ccc(-c2cn3c(C)c(C(=O)Nc4cccc(C)n4)sc3n2)cc1	-97*
O=C(Nc1ccccc1)NN(C(=O)CCl)c1ccccc1	-125*
CCOc1ccc2nc3sc(C(=O)N4CCN(C)CC4)c(N)c3cc2c1	-80*
COc1ccc(-c2nc(-c3cccc(C)c3)no2)cc1OC	-200*
Cc1cc(/C(N)=N/OC(=O)Nc2ccc(Cl)cc2)no1	-92*
CCOc1ccc(NC(=O)CCc2c(C)nn(-c3ccc(N4CCCCC4)nn3)c2C)cc1	-81*
COC(=O)Nc1nc2c(s1)CCCC2	-87*
c1ccc(Sc2ccccc2CN2CCCC2)cc1	85
O=C(Nc1nnc(S(=O)(=O)N2CCOCC2)s1)c1cccc(F)c1	-102*
COC(=O)/C(=C/c1cccc([N+](=O)[O-])c1)NC(=O)c1ccc(OC)cc1	-216*
CCOC(=O)Cc1csc(NC(=O)/C=C\c2ccccc2)n1	-74*
O=C1/C(=C/N(C(=O)c2ccco2)c2ccc(Cl)cc2)Sc2ccccc21	-184*
c1ccc2nc(SCc3cn4ccccc4n3)cnc2c1	-66*
Cc1ccc(NC(=O)c2cccc3cccnc23)cc1	-91*
CC(=O)c1ccc(OCC(=O)c2cc(C)n(-c3ccc4c(c3)OCO4)c2C)cc1	-65*
O=C(NC(=S)Nc1nc2ccccc2s1)c1cccs1	-136*
CCOc1ccc2[nH]c3c(NCCCOC)ncnc3c2c1	-96*
SMILES	aSyn UTR act
O=c1oc2ccccc2cc1-c1ccccc1	-118*
O=C(CCl)N(c1ccccc1)C1CCCCC1	110
S=C(NCC1CCCO1)Nc1ccc(Cl)c(Cl)c1 (stereo unspecified)	-86*
O=C(Nc1ccccc1)Nc1cccc2nsnc12	-272*
CC1(C)C2C/C(=N\O)C(C)(/[N+]([O-])=C/c3cccc([N+](=O)[O-])c3)CC21 (stereo unspecified)	-62*
Clc1ccc(N/N=C/c2cccnc2)cc1	-123*
CCN(CC)CCCNc1nc2cc(OC)c(OC)cc2c2nc(-c3cccnc3)nn12	-79*
COc1ccc(/C=C/C2=Nc3ccccc3NC(C)(C)C2)cc1OC	-78*
Fc1ccccc1CSCc1nc2ccccc2[nH]1	-133*
Cc1cc(C)c(C#N)c(SCc2cn3ccccc3n2)n1	-88*
CCOc1cc(/C=C/c2nc3ccccc3c(=O)[nH]2)ccc1O	-133*
Cc1ccc(OCc2cc(C(=O)N(CCO)Cc3cccs3)no2)cc1C	-81*
CC(=O)/C=C(\C)Nc1ccc(-c2cnc(-c3ccccc3)o2)cc1	-95*
CCOc1ccccc1-c1nc(-c2cccc(Br)c2)no1	-135*
CCOc1ccccc1C(=O)Nc1cccc(-c2ccc(N3CCOCC3)nn2)c1	-127*
CCc1ccc(NC(=O)C2C3C=CC(C4CC34)C2C(=O)O)cc1 (stereo unspecified)	-74*
O=C(Nc1ccc2c(c1)OCCO2)c1cc2sccc2n1Cc1ccccc1	-102*
O=C(COC(=O)CCc1nc2ccccc2s1)Nc1nc(-c2ccccc2)cs1	-84*
CCc1c(C(=O)Nc2ccc(OC)cc2)[nH]c(C)c1C(C)=O	-93*
CCCOc1cccc(C(=O)NC(=S)Nc2ccccc2)c1	-102*
CCOC(=O)c1sc(NC(=O)c2ccc(C)o2)nc1C	-287*
Cc1ccc(C(=O)O/N=C(\N)c2ccccc2)c(Cl)c1	85
CC(=O)Nc1nc2ccccc2n1Cc1ccccc1C	67
Cc1cc2c(NCCc3ccccc3)ncnc2s1	-64*
c1ccc2sc(Nc3nc4cc5c(cc4s3)OCO5)nc2c1	-264*
SMILES	aSyn UTR act
COc1ccc(C(=O)Nc2cccc3c2CCCC3)cc1	-132*
CCOC(=O)c1cnc2c(C(=O)OCC)cnn2c1N	-63*
FC(F)(F)c1ccc(NC(=S)NC2CCCCC2)cc1	-78*
CCCCOc1ccc(-c2nc(SCC(N)=O)n[nH]2)cc1	-114*
CCCCc1ccc(-c2ccc(C)cc2O)nc1	84
Cc1ccc(N=Cc2ccc(O)cc2O)cc1F	-84*
S=C(N/N=C/c1ccc2c(c1)OCO2)NC1CC2CCC1C2 (stereo unspecified)	-128*
COc1ccc(Cl)cc1-c1nc(-c2ccc(Br)o2)no1	-123*
Nc1ccc2nc(-c3ccccc3)cnc2c1	-76*
C=CCOc1ccc2c(c1)C(=NO)c1cc(OCC=C)ccc1-2	-94*
Cn1c(NC(=O)/C=C/c2c(F)cccc2Cl)cc(=O)n(C)c1=O	-172*
N=C(N)SCc1nc2ccccc2c(=O)n1-c1ccccc1	-95*
COc1cc2c(cc1NC(=O)Nc1ccc(F)cc1)oc1ccccc12	-95*
O=[N+]([O-])c1ccc(COc2ccccc2/C=N/O)cc1	-132*
CC(=O)c1ccc(NC(=O)C(C)Sc2nnc(C3CCCCC3)o2)cc1 (stereo unspecified)	-128*
CC(C)(C)C(=O)OCc1nc(-c2ccc(F)cc2)cs1	-106*
CCc1ccc(OCC(=O)Nc2ccc(-c3nc4ccccc4o3)c(O)c2)cc1	-97*
Cc1cc(NC2CCCC2)n2ncc(-c3ccccc3)c2n1	60
O=Cc1cc2cc3c(cc2nc1Cl)OCCO3	-62*
